Measurements as given in PubChem BioAssay.
Active and inactive are the calls of the source.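 The calls were made as follows, unless noted: active = NADPH fluorescence slope more negative than the mean of all samples by about 3 SD, 99.7% confidence; inactive = the rest.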

molecular target: Voltage-gated potassium channel subunit beta-2 (Rattus norvegicus) (UniProt P62483); assay: KvBeta positive modulators, primary screen, biochemical, NADPH fluorescence (AID 623); details: Recombinant KvBeta, NADPH fluorescence decrease slope, 10 min; at 10 µM; stronger effect = lower value;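 also: fluorescence intensity change per second fitted from 20 to 320 s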
Sequence (P62483 whole entry, looked up): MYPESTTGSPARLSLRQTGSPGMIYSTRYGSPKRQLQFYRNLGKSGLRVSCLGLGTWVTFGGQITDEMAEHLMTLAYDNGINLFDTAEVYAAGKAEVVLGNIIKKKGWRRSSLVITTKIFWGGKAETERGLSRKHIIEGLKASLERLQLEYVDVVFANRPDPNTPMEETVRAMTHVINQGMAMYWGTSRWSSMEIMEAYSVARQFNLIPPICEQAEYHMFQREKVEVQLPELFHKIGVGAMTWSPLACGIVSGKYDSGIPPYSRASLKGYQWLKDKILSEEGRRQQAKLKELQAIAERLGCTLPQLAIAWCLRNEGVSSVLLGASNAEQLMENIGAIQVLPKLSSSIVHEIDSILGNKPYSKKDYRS

NADPH fluorescence slope, inactive:
CCOc1ccccc1-n1nnnc1SCC(=O)Nc1cc2oc3ccccc3c2cc1OC 2.4e-05
COc1ccccc1C1/C(=C(/O)c2ccccc2)C(=O)C(=O)N1CC(C)C (stereo not given) -2.2e-05
CCn1c(-c2cc(Br)ccc2O)n[nH]c1=S -3.5e-05
Cc1cc(C(=O)Nc2sc3c(c2C#N)CCCCC3)cs1 -1.2e-05
Cc1ccc(N2C(N)=NC(N)=NC23CCCC3)c(C)c1 -5.6e-06
O=C1C2C3C=CC(C3)C2C(=O)N1Cc1ccccc1 (stereo not given) -6.1e-05
CCCN(CCC)C(=O)C1CCN(c2cc(C)nc3c(-c4ccc(OC)c(OC)c4)c(C)nn23)CC1 -2.2e-05
Cc1c[nH]c2cccc(OCC(O)CNC(C)(C)C)c12 (stereo not given) 1.3e-05
O=C(NCCN1CCOCC1)c1ccc2c(c1)N(Cc1ccccc1F)C(=O)CS2 -2e-06
O=C(NCc1ccc2c(c1)OCO2)c1ccc(NS(=O)(=O)c2ccc3c(c2)OCCO3)cc1 -2.7e-05
CC(C)(C#N)Nn1cnnc1 -1.3e-05
CC1=NC(Nc2nc(C)c3ccccc3n2)=NC(C)(C)C1 6.6e-05
O=C(CSCc1cccc(F)c1)N1CCN(c2ccccc2)CC1 -5.3e-05
CC(=O)N1CCN(c2ccc(NC(=O)c3ccc(C(C)(C)C)cc3)cc2)CC1 -4e-05
CC1(C)OC(=O)N(c2cccnc2)C1(C)O (stereo not given) -2.3e-05
Cc1cc(=O)oc2cc(OCC(=O)OCC(=O)N3CCc4ccccc43)ccc12 -5.7e-05
CC1CCCN(c2ccc(C(=O)NCc3cccs3)cn2)C1 (stereo not given) -6.9e-06
CC(=O)c1c(OC(=O)c2ccco2)c2ccccc2n1C -1.2e-05
Cc1cc(/C=N/n2cnnc2)c(C)n1-c1cccc(Cl)c1 -3.8e-05
COc1ccc2ccccc2c1CN1CCCC(CO)C1 (stereo not given) -8.2e-05
CCn1c(C(Cc2ccccc2)NC(=O)COC)nc2ccccc21 (stereo not given) -6.3e-05
CC(C)OC(=O)C1C2C=CC3(CN(Cc4cccs4)C(=O)C13)O2 (stereo not given) -1.6e-05
Cc1[nH]c(=O)[nH]c(=O)c1S(=O)(=O)N1CCCC(C(=O)NCc2ccco2)C1 (stereo not given) -2.3e-05
COc1ccc(OC)c(C2CC(=O)NC(SC)=C2C#N)c1 (stereo not given) -3.6e-05
COc1ccc(S(=O)(=O)NCc2ccc3c(c2)OCO3)cc1C(=O)O -8.9e-06
CC(=O)Nc1ccccc1OCc1nnc(-c2cccs2)o1 2e-06
CCn1nnnc1SCC(=O)N1CCOCC1 3.1e-06
NC(=O)c1c(NC(=O)Cc2cccs2)sc2c1CCC2 -6.1e-05
COC(=O)C(C#N)C(=C1C(=O)CC(C)(C)CC1=O)c1ccc(O)cc1 (stereo not given) -2.3e-05
CCCCn1nnnc1NCc1cccs1 -1.2e-05
CCOC(=O)N1CCC(n2c(SCC(=O)NCc3ccco3)nc3ccsc3c2=O)CC1 -2.9e-05
CCC(=O)N1CCN(c2nc(-c3ccccc3)c3c(c2C#N)CCCC3)CC1 -8.2e-07
c1nc(NCC2(N3CCOCC3)CCCCC2)c2ccsc2n1 -1e-05
CC(C)(C)NC(=O)Cn1nnnc1-c1nonc1N -4.6e-05
Nc1scc(-c2ccncc2)c1Cl 1.9e-05
COc1cccc(-n2c(CNc3ccc(F)cc3)nnc2SCC(N)=O)c1 -1.9e-05
COc1ccc(CCNc2oc(-c3ccccc3OC)nc2C#N)cc1 2.3e-05
CC1(C)CN=C(N2CCN(c3ncnc4sc5c(c34)CCCC5)CC2)S1 -4.9e-05
CC(CN1CCCCC1)OC(=O)c1ccc2c(c1)OCO2 (stereo not given) -3.4e-05
CC(C)CCN(C)C1CCN(S(=O)(=O)c2ccc(F)cc2)CC1 1.3e-05

molecular target: Alpha-2C adrenergic receptor (Homo sapiens) (UniProt P18825); assay: modulators of alpha2C/GIRK thallium flux, primary screen, cell-based, HEK293 alpha2C/GIRK1/2 (AID 624;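 active = fluorescence slope after compound addition differing from the mean of all screened samples at 99.7% confidence, in either direction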;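 also: slope of fluorescence ratio to pre-addition baseline per second over 15 to 24 s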); details: thallium flux BTC fluorescence, at 10 µM, actives lie on both sides
Sequence (P18825 whole entry, looked up): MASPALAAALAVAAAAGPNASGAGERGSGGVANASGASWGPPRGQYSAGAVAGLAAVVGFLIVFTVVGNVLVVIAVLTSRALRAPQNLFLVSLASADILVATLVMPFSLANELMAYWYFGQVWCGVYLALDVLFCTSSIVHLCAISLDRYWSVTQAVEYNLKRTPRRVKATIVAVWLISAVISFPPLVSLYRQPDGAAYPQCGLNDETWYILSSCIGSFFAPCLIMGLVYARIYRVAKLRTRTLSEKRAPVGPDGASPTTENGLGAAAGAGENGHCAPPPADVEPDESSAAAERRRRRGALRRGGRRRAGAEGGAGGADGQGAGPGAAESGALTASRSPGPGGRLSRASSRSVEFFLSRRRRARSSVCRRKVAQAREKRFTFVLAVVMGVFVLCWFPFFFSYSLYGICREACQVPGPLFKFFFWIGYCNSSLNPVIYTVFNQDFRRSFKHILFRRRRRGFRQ

slope, inactive:
CCOc1ccccc1-n1nnnc1SCC(=O)Nc1cc2oc3ccccc3c2cc1OC 0.00931
COc1ccccc1C1/C(=C(/O)c2ccccc2)C(=O)C(=O)N1CC(C)C (stereo not given) 0.00652
CCn1c(-c2cc(Br)ccc2O)n[nH]c1=S 0.00762
Cc1cc(C(=O)Nc2sc3c(c2C#N)CCCCC3)cs1 0.00236
Cc1ccc(N2C(N)=NC(N)=NC23CCCC3)c(C)c1 0.0067
O=C1C2C3C=CC(C3)C2C(=O)N1Cc1ccccc1 (stereo not given) 0.00345
CCCN(CCC)C(=O)C1CCN(c2cc(C)nc3c(-c4ccc(OC)c(OC)c4)c(C)nn23)CC1 0.00708
Cc1c[nH]c2cccc(OCC(O)CNC(C)(C)C)c12 (stereo not given) 0.00547
O=C(NCCN1CCOCC1)c1ccc2c(c1)N(Cc1ccccc1F)C(=O)CS2 0.00607
O=C(NCc1ccc2c(c1)OCO2)c1ccc(NS(=O)(=O)c2ccc3c(c2)OCCO3)cc1 0.00624
CC(C)(C#N)Nn1cnnc1 0.00429
CC1=NC(Nc2nc(C)c3ccccc3n2)=NC(C)(C)C1 0.00711
O=C(CSCc1cccc(F)c1)N1CCN(c2ccccc2)CC1 0.00288
CC(=O)N1CCN(c2ccc(NC(=O)c3ccc(C(C)(C)C)cc3)cc2)CC1 0.00554
CC1(C)OC(=O)N(c2cccnc2)C1(C)O (stereo not given) 0.00628
Cc1cc(=O)oc2cc(OCC(=O)OCC(=O)N3CCc4ccccc43)ccc12 0.00553
CC1CCCN(c2ccc(C(=O)NCc3cccs3)cn2)C1 (stereo not given) 0.00612
CC(=O)c1c(OC(=O)c2ccco2)c2ccccc2n1C 0.00641
Cc1cc(/C=N/n2cnnc2)c(C)n1-c1cccc(Cl)c1 0.00449
COc1ccc2ccccc2c1CN1CCCC(CO)C1 (stereo not given) 0.00503
CCn1c(C(Cc2ccccc2)NC(=O)COC)nc2ccccc21 (stereo not given) 0.00652
CC(C)OC(=O)C1C2C=CC3(CN(Cc4cccs4)C(=O)C13)O2 (stereo not given) 0.005
Cc1[nH]c(=O)[nH]c(=O)c1S(=O)(=O)N1CCCC(C(=O)NCc2ccco2)C1 (stereo not given) 0.00332
COc1ccc(OC)c(C2CC(=O)NC(SC)=C2C#N)c1 (stereo not given) 0.00545
COc1ccc(S(=O)(=O)NCc2ccc3c(c2)OCO3)cc1C(=O)O 0.00676
CC(=O)Nc1ccccc1OCc1nnc(-c2cccs2)o1 0.00944
CCn1nnnc1SCC(=O)N1CCOCC1 0.0034
NC(=O)c1c(NC(=O)Cc2cccs2)sc2c1CCC2 0.00572
COC(=O)C(C#N)C(=C1C(=O)CC(C)(C)CC1=O)c1ccc(O)cc1 (stereo not given) 0.00607
CCCCn1nnnc1NCc1cccs1 0.00631
CCOC(=O)N1CCC(n2c(SCC(=O)NCc3ccco3)nc3ccsc3c2=O)CC1 0.00588
CCC(=O)N1CCN(c2nc(-c3ccccc3)c3c(c2C#N)CCCC3)CC1 0.00519
c1nc(NCC2(N3CCOCC3)CCCCC2)c2ccsc2n1 0.00518
CC(C)(C)NC(=O)Cn1nnnc1-c1nonc1N 0.00302
Nc1scc(-c2ccncc2)c1Cl 0.00535
COc1cccc(-n2c(CNc3ccc(F)cc3)nnc2SCC(N)=O)c1 0.00474
COc1ccc(CCNc2oc(-c3ccccc3OC)nc2C#N)cc1 0.00318
CC1(C)CN=C(N2CCN(c3ncnc4sc5c(c34)CCCC5)CC2)S1 0.0035
CC(CN1CCCCC1)OC(=O)c1ccc2c(c1)OCO2 (stereo not given) 0.00425
CC(C)CCN(C)C1CCN(S(=O)(=O)c2ccc(F)cc2)CC1 0.00577
